Laboratory results: ChEMBL document CHEMBL3988442, “University of Dundee, Small-Polar-MMV Screening Library” (2021)
In all, about 48,000 compounds went through this assay and about 13,000 (27%) showed an effect of 50% or more. Some of the results follow.

system: Wolbachia pipientis; experiment: Anti-Wolbachia Cell-Based Screen; format: functional; parameters: scale not given: in the data most compounds retested in dose-response had high values; conditions: 5 µM

| SMILES | Percent Effect [%] |
| --- | --- |
| Cc1nsc(N2CCN(CC(=O)NCc3cccnc3)CC2)n1 | 1.2 |
| CC(C)c1ncncc1C(=O)NCCN1CCCS1(=O)=O | -1.199 |
| Cc1[nH]/c(=N\C(=O)c2csc(NCC(C)C)n2)sc1C | 1.657 |
| CCc1ncc(C(=O)N(C)CC2Cc3ccccc3O2)cn1 (centres undefined) | -1.94 |
| CCCc1cc(C(=O)N2CCOC(c3nc(-c4cccs4)no3)C2)no1 (centres undefined) | 6.079 |
| CC(C)N1CCC(c2nnc(CN3CCCC3)n2C2CC2)CC1 | -3.352 |
| CC(C)(C)OC(=O)NCCC(=O)NCC(O)c1cccc(F)c1 (centres undefined) | -4.021 |
| CCNC(=O)CCC(=O)N1CCC(Oc2cc(C)ccc2C)CC1 | 108 |
| CC(=O)c1cccc(OCCCC(=O)N(C)CC(N)=O)c1 | -6.7 |
| Cc1cnnn1Cc1nnn2c1CN(Cc1cccs1)CCC2.O=C(O)C(F)(F)F | -1.131 |
| CC(C)[C@H](N)C(=O)N1CCSc2ccccc2C1.Cl | 101.9 |
| Cc1cccnc1N1CCN(C(=O)CCc2cn3ccccc3n2)CC1 | -2.508 |
| Cc1c(C(=O)NC2(C#N)CCCC2)nnn1-c1ccccc1Cl | -3.476 |
| Cc1ccc(S(=O)(=O)NCCNC(=O)c2cncnc2C)cc1 | 2.217 |
| CC(C)(C)c1oc(C(N)=O)cc1CN1CCCCC(N)C1 (centres undefined) | -6.99 |
| Cn1cc(C(C)(O)CNc2ccc(C(F)(F)F)cn2)cn1 (centres undefined) | -6.245 |
| CCOC(=O)N1CCC(NC(=O)Nc2cccnc2OCC)CC1 | 102.8 |
| O=C(NC1CC1)[C@@H]1CN(Cc2ccc3c(c2)OCO3)C[C@H]2OCC[C@H]21.O=C(O)C(F)(F)F | -3.513 |
| Cc1ccc2c(c1)CN(C(=O)c1ccccc1F)C(CN(C)C)CO2.Cl (centres undefined) | -8.172 |
| O=S(=O)(c1ccccc1Cl)N1CCc2nc(C3CCNCC3)ncc2C1 | -5.628 |
| Nc1nc2nc(C3CCCN(C(=O)c4cncs4)C3)ccc2s1 (centres undefined) | 108.5 |
| CN(Cc1csc(-c2cccs2)n1)CC(O)CO (centres undefined) | 2.949 |
| CN(C)c1ccc(CNC2(c3ccc(F)cc3)CCOCC2)cc1F | -20.17 |
| CCCc1ccc(CN2CCN(C(=O)C(C)C)[C@@H]3CS(=O)(=O)C[C@@H]32)o1 | 2.422 |
| COCCN(Cc1ccco1)Cc1nc(-c2ccc(C)c(F)c2)no1 | -0.2442 |

| SMILES | Percent Effect [%] |
| --- | --- |
| c1ccc(-c2nc3c(c(NCCn4ccnn4)n2)CCNCC3)nc1 | -1.189 |
| O=C(O)C(F)(F)F.O=C(O)C(F)(F)F.c1cncc(OCc2nnn3c2CN(Cc2ccsc2)CCC3)c1 | -20.94 |
| Cc1nn(C)c(N2CCOCC2)c1CNCc1ccc(C(C)O)cc1 (centres undefined) | 111.2 |
| COc1ccc(C2=CNC(C(F)(F)F)=CC2N)cc1 (centres undefined) | 99.44 |
| O=C(O)CSc1nnc(-c2cn[nH]c2)n1-c1ccccc1C(F)(F)F | -22.33 |
| CCC(CC)(CC)NC(=O)Nc1nnc(-c2ccccn2)s1 | -4.465 |
| Cc1cc(C)n(CC2CCCN2CCS(=O)(=O)c2ccccc2)n1 (centres undefined) | -8.876 |
| Cc1cnc2c(S(=O)(=O)NCC3CCN(C4CC4)C3)cccc2c1 (centres undefined) | -24.19 |
| c1cncc(COCC2CNCc3nccn3C2)c1 (centres undefined) | 6.541 |
| NS(=O)(=O)N1CCc2ccc(NC(=O)CC(F)(F)F)cc21 | -10.92 |
| O=C(NC[C@]1(O)CN(Cc2ncccc2F)C[C@H]1O)c1cc[nH]n1 | 112.1 |
| CCc1nc(C2CCCN2C(=O)c2ccoc2C)no1 (centres undefined) | -2.017 |
| COc1ccccc1CC(C)(C)NC(=O)CC(F)(F)F | -8.852 |
| Cc1cccc(SC2CCN(Cc3nc(CC4CC4)no3)CC2)c1 | -16.83 |
| O=C1C(Nc2ccc3nccnc3n2)CCN1c1ccccc1 (centres undefined) | 8.259 |
| Cc1ccc(F)c(OC2(C(=O)O)CCN(C(=O)c3ccncc3)CC2)c1 | 12.09 |
| CCn1c(CN2CCCC2)nnc1C1CCN(Cc2ccncc2)CC1 | -5.506 |
| CCCc1cc(CNC2CCN(c3cc(C(C)C)nc(C)n3)CC2)on1 | 93.6 |
| Cc1nnc(SCCNC(=O)c2cc(S(N)(=O)=O)ccc2F)s1 | 5.633 |
| O=C(O)C(F)(F)F.O=C1COC2(CCN(Cc3ccoc3)CC2)CN1c1ccccc1 | 110.1 |
| Oc1cccc(CNC2CCN(CCc3ccncc3)CC2)c1 | -20.44 |
| Cc1nc2c(c(=O)n1C)CN(C(=O)C1CCN(C(=O)C3CCC3)CC1)C2 | -3.258 |
| CC(CCS(C)(=O)=O)NC(=O)NCc1ccc2ccccc2c1 (centres undefined) | -7.499 |
| COc1cc2ncn(Cc3ncc[nH]3)c(=O)c2cc1OC | 88.22 |
| Cc1cc(-c2cccc(-c3ccn(CCCO)n3)c2)nc(N(C)C)n1 | 105.4 |

| SMILES | Percent Effect [%] |
| --- | --- |
| CCc1cnc(NCc2ccccc2Cn2cccn2)nc1 | 6.664 |
| O=C(O)C(F)(F)F.O=C1CC(c2ccncc2)C2(CCN(C(=O)c3cccs3)CC2)N1 (centres undefined) | 1.39 |
| CN1CCC(N(C)C[C@H]2CC[C@@H](Cc3ccc4occc4c3)O2)CC1 | -18.26 |
| CCSCCC(C)N(C)C(=O)c1cc(C)on1 (centres undefined) | -12.53 |
| Cc1ccc([C@]2(O)CC[C@H]3CN(Cc4cccc(Cl)c4Cl)C[C@H]32)nc1.O=C(O)CC(O)(CC(=O)O)C(=O)O | -1.737 |
| Cc1ccc(CNc2ccccc2-n2ccc(C)n2)nc1 | -1.934 |
| O=C(CC1CC1)N1CC[C@H]2OCC[C@@]2(COc2ncccc2F)C1.O=C(O)C(F)(F)F | 5.049 |
| CNC(=O)c1cccc(CN2CCN(c3ccncc3)CC2)c1 | 83.93 |
| O=C1NCC2(CCN(C(=O)c3ccc4c(c3)CCCO4)CC2)O1 | 9.067 |
| CCCc1nnc(NC(=O)NC(C)Cn2cccn2)s1 (centres undefined) | 106.7 |
| Cc1cc(C(=O)N2CCC3(CC2)c2nc[nH]c2CCN3CC(C)C)no1 | -20.9 |
| O=C(NCc1cc2n(n1)CCCN(Cc1ccc(CO)o1)C2)C1CCC1 | -16.23 |
| Cc1nc(N2CCOc3ccc(CO)cc3C2)c2nc(C)oc2n1 | -3.074 |
| Cn1ccnc1CN1CCCN(C(=O)c2ccc(Cl)o2)CC1 | -2.733 |
| Cn1cc(C2CC(=O)NC23CCN(C(=O)Cc2ccccn2)CC3)cn1.O=C(O)C(F)(F)F (centres undefined) | 105.4 |
| CCNC(=O)CN(CC)C(=O)c1cccc(Nc2cnn(C)c2)c1 | -0.2175 |
| Cc1cnn(CC(C)NCc2c(C)nn(Cc3ccccc3)c2C)c1 (centres undefined) | -7.761 |
| CCN1CCc2nc(N3CCOCC3)nc(NC(C)C)c2C1 | -4.113 |
| Cc1ccsc1C(=O)N1CCc2ncc(Cn3cccn3)n2CC1 | -18.82 |
| CC(=O)NCc1ccc(S(=O)(=O)NC(=O)c2ccc3c(c2)CCO3)s1 | -11.39 |
| CNC(=O)C1(C)CN(c2nc(C)cc(C)n2)CCO1 (centres undefined) | 133.8 |
| COc1cc(C)ccc1C(=O)N1C[C@@H](CN(C)CCO)[C@@H](CO)C1 | -2.888 |
| O=S(=O)(NC1CCCN(c2ncccn2)C1)N1CCCCCC1 (centres undefined) | -17.91 |
| O=C(Cn1cccn1)N1CCC(c2nnc(C(F)(F)F)o2)CC1 | 121.4 |
| CC(=O)N1CCCCC1c1nc(C)cc(-c2ccccc2C(=O)O)n1 (centres undefined) | 100.6 |

| SMILES | Percent Effect [%] |
| --- | --- |
| Cc1ccc(-c2nc(CC(=O)NCC3CCCN(C(C)C)C3)cs2)o1 (centres undefined) | 19.88 |
| C=C(C)COc1cccc(C(=O)NC(C)c2nnn[nH]2)c1 (centres undefined) | 104.4 |
| O=S1(=O)[C@@H](c2ccccc2)[C@H](CO)CN1C1CC1 | 108.4 |
| Cc1cc(N2CCCN(CCc3ccccc3)CC2)ccn1 | 5.317 |
| COc1ccccc1C1(CNc2cn[nH]c(=O)c2Cl)CC1 | 2.708 |
| Cc1cc(CN2CCOCS2(=O)=O)ccc1F | -11.48 |
| CC(C1CCN(Cc2ccccc2OC(F)F)CC1)N1CCOCC1 (centres undefined) | 23.13 |
| COc1cc(F)c(C(=O)N2C[C@@H](CN(C)CCO)[C@@H](CO)C2)c(F)c1 | -8.552 |
| COCCNc1nc2c(c(NCc3cnc(C)cn3)n1)CCNCC2 | -9.122 |
| CC(C)NC(=O)c1cccc(Oc2ccc3nncn3n2)c1 | 131.1 |
| CCN(CCO)C(=O)Nc1ccc(OCCOC)nc1 | 0.2723 |
| CCn1cc(S(=O)(=O)N2CCC(C3CCCCN(C)C3=O)CC2)c(C)n1 (centres undefined) | 91.1 |
| CN1C(=O)COc2ccc(C(=O)Cn3cnc4ccccc4c3=O)cc21 | 102.3 |
| CN1CC2(CCCN(Cc3cccc(CCN)c3)C2)OC1=O (centres undefined) | 105.3 |
| CN(CCCc1n[nH]c(N)c1C#N)C(=O)NC1CC1 | 0.449 |
| O=S1(=O)COCCN1Cc1ccc(F)c(C(F)(F)F)c1 | 116.1 |
| CCc1c(NCc2cccnc2)cnn1CC(C)C | -15.31 |
| CCS(=O)(=O)N1CCC(c2nnc(Cn3cccn3)n2C2CC2)CC1 | -1.644 |
| CN(C)C(=O)C1CN(Cc2ccccn2)CCN(S(C)(=O)=O)C1 (centres undefined) | 88.48 |
| O=C(NCc1ccco1)[C@@H]1CC[C@@H]2[C@@H](CCN2Cc2ccc(F)cc2)O1.O=C(O)C(F)(F)F | -0.4343 |
| O=C(O)CCc1cc2n(n1)CCN(Cc1cnc(N3CCCC3)nc1)C2 | -15.82 |
| C[C@@H]1C[C@H]2CN(C(=O)C3=CCCCC3)C[C@H]2O1 | 0.662 |
| O=C(N1CCCC1)N1C[C@@H]2CN(Cc3ccoc3)CCO[C@@H]2C1 | 26.69 |
| CCC(=O)NC(Cc1cc(N(C)C)nc(C2CC2)n1)c1ccccc1 (centres undefined) | 105 |
